# In PubChem BioAssay (EPA / NIEHS):
# Inconclusive results are not listed. The source made the active and inactive calls. How the source made its calls, unless noted: active means hit-call score of the fitted dose curve at least 0.9, where 1 is the maximum; inactive means score below 0.9.
# Columns and labels:
# [1] = CCTE_Padilla_ZF_Score.Any: CCTE's 144 Hour Post-fertilization zebrafish Assay Score for Any Mortality or Malformation, Padilla Lab (AID 2284416)
# In short: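 Wild-type zebrafish embryos with chorions, one per well in 10% Hanks' from 6–8 hpf, dosed in sealed plates at 26 C, 14:10 h light:dark; rinsed at 5 dpf; blinded scoring at 6 dpf for death or malformation, versus DMSO.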
# TTR (gene 7276) = assay: CCTE_GLTED_hTTR_0.125uM: CCTE's human Transthyretin (hTTR) Inhibition Assay, with 0.125uM TTR, Great Lakes Toxicology and Ecology Division (GLTED) Lab (AID 2284431);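 further: hits lower the fluorescence signal relative to DMSO baseline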
# In short: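 Cell-free displacement of the fluorescent probe ANSA from human TTR (0.125uM) after 2 h incubation with test chemical. Fluorescence read at 380 nm excitation/475 nm emission; loss of signal fitted relative to DMSO baseline.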
# [2] = test system: Brachyury (BRA) Protein Expression, TBXT (gene 6862); assay: CCTE_Deisenroth_DEVTOX-GLR_Endo_BRA: CCTE's DevTox GLR-Endo Assay Evaluation of Brachyury (BRA) Protein Expression, Deisenroth Lab (AID 2284417)
# In short: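 RUES2-GLR human pluripotent cells, seeded 24 h, then differentiated 48 h in defined media with two chemical exposures 24 h apart (10-point series, 1 nM - 200 uM). Fixed, nuclear-stained, imaged; endpoint is percent BRA+ cells minus 0.2% DMSO control.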
# [3] = CCTE_Deisenroth_DEVTOX-GLR_Endo_CellCount: Viability Assessment in CCTE's DevTox GLR-Endo Assay, Deisenroth Lab (AID 2284420)
# In short: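 RUES2-GLR human pluripotent cells seeded 24 h, then differentiated 48 h with two chemical exposures at 24 h intervals (10-point, 1 nM - 200 uM). Fixed, nuclear-stained, imaged; nuclei counts give % change in cell count versus 0.2% DMSO.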
# [4] = test system: SRY-box transcription factor 17 (SOX17) Protein Expression, Deisenroth Lab, SOX17 (gene 64321); assay: CCTE_Deisenroth_DEVTOX-GLR_Pluri_SOX17: CCTE's DevTox GLR-Pluri Assay Evaluation of SRY-box transcription factor 17 (SOX17) Protein Expression, Deisenroth Lab (AID 2284427; active means hit-call score of the fitted dose curve at least 0.9, where 1 is the maximum)
# In short: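 RUES2-GLR human pluripotent cells were seeded 24 h, then differentiated 48 h in defined media with two chemical exposures 24 h apart (10-point series, 1 nM - 200 uM). Fixed, nuclear-stained cells were imaged; %SOX17+ cells minus 0.2% DMSO control reported.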
# [5] = test system: SRY-box transcription factor 2 (SOX2) Protein Expression, Deisenroth Lab, SOX2 (gene 6657); assay: CCTE_Deisenroth_DEVTOX-GLR_Pluri_SOX2: CCTE's DevTox GLR-Pluri Assay Evaluation of SRY-box transcription factor 2 (SOX2) Protein Expression, Deisenroth Lab (AID 2284428)
# In short: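 Human pluripotent RUES2-GLR cells were seeded 24 h, then differentiated 48 h in defined media with two chemical doses at 24-h intervals (10-point, 1 nM–200 uM). Nuclear-stained cells were imaged; SOX2+ cells/cell count gave percent change versus 0.2% DMSO control.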
# [6] = test system: Brachyury (BRA) Protein Expression, Deisenroth Lab, TBXT (gene 6862); assay: CCTE_Deisenroth_DEVTOX-GLR_Pluri_BRA: CCTE's DevTox GLR-Pluri Assay Evaluation of Brachyury (BRA) Protein Expression, Deisenroth Lab (AID 2284429; active means hit-call score of the fitted dose curve at least 0.9, where 1 is the maximum)
# In short: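 RUES2-GLR reporter line; 48 h mesoderm differentiation; two exposures, 24 h apart; 1 nM - 200 uM, 10 points; nuclear stain, high-content imaging, 5 fields/well; endpoint = %BRA+ cells of total count minus 0.2% DMSO; n=4.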
# [7] = CCTE_Deisenroth_DEVTOX-GLR_Pluri_CellCount: Viability Assessment in CCTE's DevTox GLR-Pluri Assay Evaluation of Total Cell Counts, Deisenroth Lab (AID 2284430)
# Protocol: CCTE_Deisenroth_DEVTOX-GLR_Pluri assay is a cell-based, multiplex-readout assay that uses RUES2-GLR, a human pluripotent cell line, with measurements taken at 48 hours after chemical dosing in a 384-well microplateCCTE_Deisenroth_DEVTOX-GLR_Pluri_CellCount is 1 of 4 assay components calculated from the CCTE_Deisenroth_DEVTOX-GLR_Pluri assay and it measures cell count. Using fluorescent nuclei staining, gain-of-signal activity can be used to understand changes in cell viability with fluorescent microscopy. It is designed to make measurements of nuclei counts as a surrogate for cell number, as detected with optical fluorescence microscopy by Perkin Elmer Harmony nuclei detection algorithm. To generalize the intended target to other relatable targets, this assay component is annotated to the cell cycle intended target family, where the subfamily is cytotoxicity.Data from the assay component CCTE_Deisenroth_DEVTOX-GLR_Pluri_CellCount was analyzed as 1 assay endpoint. The endpoint the percent change in the cell count relative to the 0.2% DMSO control in the CCTE_Deisenroth_DEVTOX-GLR_Pluri assay. Furthermore, this assay endpoint can be referred to as a primary readout, because this assay has produced multiple assay endpoints where this one serves as a measure of cytotoxicity.
# All assay protocols are aligned to the DevTox GLR-Endo assay workflow. Cells are seeded into 384-well microplates for 24 hours prior to initiating differentiation in defined media for a total duration of 48 hours. A total of two chemical exposures are administered in 24-hour intervals during the 48-hour differentiation period. At the assay termination point, cells are fixed and stained with a fluorescent dye demarcating the nucleus. High-content imaging is used to acquire brightfield and fluorescent channel images across 5 fields per well. Cell identification and mean biomarker fluorescence intensities are calculated with image analysis software to determine the total cell counts for viability assessment and the biomarker expression frequency for each lineage-dependent assay. A typical experimental design tests a 10-point concentration series (1 nM - 200 uM) for 28 compounds in single technical replicate. Assay plate controls include non-differentiated pluripotent cells (baseline control), lineage-specific differentiated cells (differentiation control), and DMSO solvent exposed differentiated cells (solvent control). Experiments typically comprise a minimum of four experimental replicates (n=4).
structure (smiles),measurement,setting,value
FC(OC(F)(F)C(F)(F)C(F)(F)F)C(F)(F)F (configuration not stated),outcome,[1],inactive
O=C(F)C(F)(F)C(F)(F)C(F)(F)C(=O)F,outcome,[1],inactive
O=C1OC(=O)C(F)(F)C1(F)F,outcome,[1],inactive
O=C(O)CCC(F)(F)C(F)(F)C(F)(F)C(F)(F)C(F)(F)C(F)(F)F,AC50,[1],13.8 µM (active)
Cc1[nH]nc2c1N=C(c1ccccc1Cl)c1cc([N+](=O)[O-])ccc1N2,AC50,TTR (gene 7276),0.771 µM (active)
O=CC(F)(F)C(F)(F)C(F)(F)F,outcome,[1],inactive
O=P(O)(O)CCC(F)(F)C(F)(F)C(F)(F)C(F)(F)C(F)(F)C(F)(F)F,AC50,[1],25.6 µM (active)
FC(F)(F)N1C(F)(F)C(F)(F)OC(F)(F)C1(F)F,outcome,[1],inactive
FC(F)(F)C1(F)C(F)(F)C(F)(F)C(F)(F)C1(F)F,outcome,[1],inactive
FC1(F)C=CC(F)(F)C1(F)F,outcome,[1],inactive
O=CC(F)(F)C(F)(F)C(F)(F)C(F)F,outcome,[1],inactive
NC(C(F)(F)F)C(F)(F)F,outcome,[1],inactive
C=CC(F)(F)C(F)(F)C(F)(F)C(F)(F)F,outcome,[1],inactive
FCOC(C(F)(F)F)C(F)(F)F,outcome,[1],inactive
FC(F)(F)C1(F)C(F)(F)C(F)(F)C(F)(F)C(F)(C(F)(F)F)C1(F)F (configuration not stated),outcome,[1],inactive
FC(F)=C(F)C(F)(F)C(F)(F)C(F)(F)C(F)F,outcome,[1],inactive
CCCCc1oc2ccccc2c1C(=O)c1cc(I)c(OCCN(CC)CC)c(I)c1,AC50,[2],14.2 µM (active)
same,AC50,[3],18.2 µM (active)
same,AC50,[4],21.4 µM (active)
same,AC50,[5],10.4 µM (active)
same,AC50,[6],6.42 µM (active)
same,AC50,[7],10.6 µM (active)
O=C(OC(=O)C(F)(F)C(F)(F)F)C(F)(F)C(F)(F)F,outcome,[1],inactive
CN(Cc1cnc2nc(N)nc(N)c2n1)c1ccc(C(=O)N[C@@H](CCC(=O)O)C(=O)O)cc1,AC50,[2],0.329 µM (active)
same,AC50,[3],0.361 µM (active)
same,outcome,[4],inactive
same,AC50,[5],0.0314 µM (active)
same,outcome,[6],inactive
same,outcome,[7],inactive
CC(=O)Nc1ccc(O)cc1,outcome,[2],inactive
same,outcome,[3],inactive
same,outcome,[4],inactive
same,outcome,[5],inactive
same,outcome,[6],inactive
same,outcome,[7],inactive
CN(C)CCOC(c1ccccc1)c1ccccc1,AC50,[2],46.8 µM (active)
same,AC50,[3],61.7 µM (active)
same,AC50,[4],36.2 µM (active)
same,AC50,[5],83.2 µM (active)
same,AC50,[6],19.8 µM (active)
same,outcome,[7],inactive
C=CC(=O)OCCC(F)(F)C(F)(F)C(F)(F)C(F)(F)C(F)(F)C(F)(F)C(F)(F)C(F)(F)F,outcome,[1],inactive
COc1cc([N+](=O)[O-])ccc1N,AC50,TTR (gene 7276),14.9 µM (active)
O=C(O)C(F)(F)OC(F)(F)C(F)(F)OC(F)(F)C(F)(F)OC(F)(F)C(F)(F)C(F)(F)C(F)(F)F,AC50,[1],2.9 µM (active)
CCCCCCc1ccc(N)cc1,AC50,TTR (gene 7276),9.58 µM (active)
CCCCCCCCCCCC(=O)O,AC50,TTR (gene 7276),3.05 µM (active)
O=C(c1ccccc1)c1ccccc1,AC50,TTR (gene 7276),21.3 µM (active)
OCC(F)(F)C(F)(F)C(F)(F)C(F)(F)C(F)(F)C(F)(F)C(F)(F)C(F)(F)C(F)(F)C(F)(F)C(F)(F)F,outcome,[1],inactive
O=C(CC(=O)C(F)(F)C(F)(F)C(F)(F)F)c1cccs1,AC50,[1],3.55 µM (active)
COC(=O)C(F)(F)C(F)(F)C(F)(F)C(F)(F)C(F)(F)F,outcome,[1],inactive
CCC(C)c1ccccc1O (configuration not stated),AC50,TTR (gene 7276),22.4 µM (active)
CN(CCO)S(=O)(=O)C(F)(F)C(F)(F)C(F)(F)C(F)(F)C(F)(F)C(F)(F)C(F)(F)C(F)(F)F,AC50,[1],9.78 µM (active)
O=C(O)CCC(F)(F)C(F)(F)C(F)(F)C(F)(F)C(F)(F)F,AC50,[1],10 µM (active)
CCCCc1ccc2ccccc2c1S(=O)(=O)O,AC50,TTR (gene 7276),0.712 µM (active)
O=C1NS(=O)(=O)c2ccccc21,outcome,[2],inactive
same,outcome,[3],inactive
same,outcome,[4],inactive
same,outcome,[5],inactive
same,outcome,[6],inactive
same,outcome,[7],inactive
CCCCCCCCCC=CCC1CC(=O)OC1=O (configuration not stated),AC50,TTR (gene 7276),7.87 µM (active)
O=P(O)(O)CCC(F)(F)C(F)(F)C(F)(F)C(F)(F)C(F)(F)C(F)(F)C(F)(F)C(F)(F)F,AC50,[1],2.32 µM (active)
